# Measured values from PMC4336329 (PLoS ONE, 2015).
# The whole screen tested about 310,000 compounds, of which about 14,000 (4.5%) showed an effect of 50% or more. Effects have a minus sign here. Shown is part of a subset that was picked to be rich in strong results.
# Biological target: human ether-à-go-go-related gene (hERG) potassium channel (human, UniProt Q12809)
# Assay: primary screen, population patch clamp on CHO cells stably expressing hERG; higher = less effect of the substance
# 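Note: peak tail current of the secondary pulse compared with the same well before compound.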
# human ether-à-go-go-related gene (hERG) potassium channel, sequence (Q12809 whole entry, looked up): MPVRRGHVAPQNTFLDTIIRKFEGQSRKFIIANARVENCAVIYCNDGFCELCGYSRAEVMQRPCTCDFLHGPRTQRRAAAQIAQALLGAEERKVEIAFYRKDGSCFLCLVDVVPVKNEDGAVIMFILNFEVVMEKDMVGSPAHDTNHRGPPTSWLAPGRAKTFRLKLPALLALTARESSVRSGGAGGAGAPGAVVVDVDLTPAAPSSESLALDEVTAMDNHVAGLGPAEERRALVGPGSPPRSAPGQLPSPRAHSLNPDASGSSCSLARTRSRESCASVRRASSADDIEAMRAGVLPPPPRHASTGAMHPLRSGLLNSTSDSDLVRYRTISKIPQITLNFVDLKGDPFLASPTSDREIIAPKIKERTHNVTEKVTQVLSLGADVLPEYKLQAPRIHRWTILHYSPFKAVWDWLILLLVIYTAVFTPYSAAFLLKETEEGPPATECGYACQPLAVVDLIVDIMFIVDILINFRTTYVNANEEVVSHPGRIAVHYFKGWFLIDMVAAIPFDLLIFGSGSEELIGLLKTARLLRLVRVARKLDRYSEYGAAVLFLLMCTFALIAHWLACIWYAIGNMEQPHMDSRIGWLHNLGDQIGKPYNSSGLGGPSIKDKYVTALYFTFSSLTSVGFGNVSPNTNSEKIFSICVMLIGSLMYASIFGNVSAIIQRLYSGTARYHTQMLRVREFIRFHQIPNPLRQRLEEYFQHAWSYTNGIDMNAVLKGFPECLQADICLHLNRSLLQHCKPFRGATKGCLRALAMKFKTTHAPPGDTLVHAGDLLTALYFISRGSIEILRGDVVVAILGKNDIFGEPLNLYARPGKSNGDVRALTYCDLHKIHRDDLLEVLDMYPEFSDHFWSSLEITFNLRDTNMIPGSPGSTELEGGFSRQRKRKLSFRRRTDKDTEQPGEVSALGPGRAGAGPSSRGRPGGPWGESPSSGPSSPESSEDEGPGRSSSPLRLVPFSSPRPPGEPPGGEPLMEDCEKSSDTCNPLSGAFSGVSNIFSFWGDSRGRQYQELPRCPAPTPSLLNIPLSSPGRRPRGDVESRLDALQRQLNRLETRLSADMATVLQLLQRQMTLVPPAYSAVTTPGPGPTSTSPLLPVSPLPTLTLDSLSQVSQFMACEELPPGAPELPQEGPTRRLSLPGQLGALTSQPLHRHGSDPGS
row,SMILES,"hERG current change (%, negative = inhibition) at 10uM [%]"
1,CCOC(=O)c1c(S(=O)(=O)NCC(=O)Nc2ccc(F)cc2)c(C)n(C)c1C,14.5
2,O=C(NCc1nnc(SCC(=O)N2CCCC2)o1)c1ccc(F)cc1,14.3
3,CN1CCN(S(=O)(=O)c2cccc(C(=O)N(Cc3nnc(-c4ccc(Cl)cc4)o3)C3CC3)c2)CC1,-49.3
4,Cc1nc(C(=O)NC2CCOCC2)sc1C1(C)CC(c2ccccc2)=NO1 (stereo not shown),-19.8
5,O=C(CN1CCN(CC(=O)Nc2cccc(F)c2)CC1)Nc1ccc(-c2ccccc2)cc1,-28.6
6,COc1cccc(Nc2nc(CN3CCOCC3)nc3sc4c(c23)CCCC4)c1,-53.1
7,Cc1cc(N2CCCC2)nc2ccc(NC(=S)NCCCOC(C)C)cc12,-83.4
8,CC(C)C(=O)Nc1ccc2c(c1)C(=O)NC2=O,14.3
9,Cc1cccc2sc(NC(=O)C3CCN(C(=O)c4ccco4)CC3)nc12,-71.6
10,CNC(=O)c1cn(-c2ccc(Cl)cc2)c(=O)c2ccccc12,-9.43
11,O=C1c2ccccc2C(=O)N1CCCCN(C(=O)c1ccc(Cl)s1)c1ccc(Cl)cc1,8.41
12,Cc1nc2c([nH]1)C1(CCN(Cc3ccccc3)CC1)C(C#N)=C(N)O2.Cl,-52.5
13,CCc1ccc(NC(=O)CSC2=C(C#N)C(c3ccco3)C3=C(CCCC3=O)N2)cc1 (stereo not shown),-1.71
14,CN(Cc1ccccc1)C(=O)C1CCN(S(C)(=O)=O)CC1,16.1
15,NC(=O)Cn1c(=O)n(CCc2ccccc2)c(=O)c2c3c(sc21)CCCC3,-15
16,Cc1cccc(CSc2nnc([C@@H]3CCCN3C(=O)OC(C)(C)C)o2)c1,4.85
17,COc1ccc(OCC(Cn2cnc3ccccc32)OC(C)=O)cc1.Cl (stereo not shown),-26
18,Cc1oc(-c2ccccc2)nc1CN1C(=O)C(C)N=C(c2ccccc2F)c2cc(Cl)ccc21 (stereo not shown),-5.78
19,CCOP(=O)(CC(C(C)=O)C(O)c1ccccc1)OCC (stereo not shown),11.3
20,O=C(Nc1ccccc1)N1CCC(O)(c2cccc(C(F)(F)F)c2)CC1,-6.72
21,COc1ccc(C2C(C(=O)Nc3ccc(OC)c(OC)c3)c3ccccc3C(=O)N2C)cc1 (stereo not shown),27.7
22,O=C(O)c1ccccc1C(=O)c1ccc(-c2ccccc2)cc1,17.2

row,SMILES,"hERG current change (%, negative = inhibition) at 10uM [%]"
1,O=C(NCC1CCCO1)c1cc(S(=O)(=O)N2CCOCC2)ccc1Cl (stereo not shown),16.5
2,CC(=O)CC(=O)NC(=NC1CCCCC1)Nc1nc(C)cc(C)n1,7.01
3,Cc1cc(C(=O)NNC(=S)Nc2cccc(C(F)(F)F)c2)nn1C,30.1
4,CC(C)C[C@H](NC(=O)c1[nH]cnc1C(=O)N[C@@H](Cc1ccccc1)C(=O)OCc1ccccc1)C(=O)OCc1ccccc1,21.6
5,COc1ccccc1C(=O)NCC(=O)Nc1cccnc1,20.5
6,Cc1cc(C)c(OCC(O)CN2CCN(C(=O)c3ccccc3)CC2)c(C)c1.O=C(O)C(=O)O (stereo not shown),-46.4
7,CCN(CC)CCC(c1ccc(N(C)C)cc1)c1c(OC)cc(OC)c2c(-c3ccccc3)cc(=O)oc12 (stereo not shown),-24.5
8,Cc1ccc(-c2ccc(/C=N/c3ncn[nH]3)o2)cc1Cl,11.6
9,Cc1cccc(C2c3[nH]c4ccccc4c3CCN2C(=O)c2ocnc2C)n1 (stereo not shown),-10.5
10,Cc1c(C(=O)N2CCN(CCc3ccccn3)CC2)oc2ccc(Cl)cc12,-81.1
11,Cc1ccc(C)c(C(=O)COC(=O)Cn2[nH]c(=O)c3ccccc3c2=O)c1,5.51
12,CCN(CC(=O)NCc1cccs1)C(=O)CCCOc1ccc(C(C)(C)C)cc1,-52.6
13,CC(=O)C[C@H]1c2ccccc2S(=O)(=O)N1c1ccccc1,23
14,Cc1ccc(NC(=O)CN(C)C(=O)Cc2ccc(Cl)c(Cl)c2)cc1,11.8
15,Cc1cc(-c2ccccc2)n2ncnc2n1,12.5
16,COc1cc(C(=O)N2CCN(CC(O)COc3ccccc3)CC2)cc(OC)c1OC (stereo not shown),4.32
17,CN(Cc1ccc(F)cc1)C(=O)c1cccc(OC2CCN(C3CCCC3)CC2)c1,-61
18,CCC(=O)c1cc(F)ccc1OCC(=O)N1CCN(c2ccc(F)cc2)CC1,-72.1
19,CCOc1ccc(C(=O)NC2CC3CCCC(C2)N3CC(C)C)cc1 (stereo not shown),-41.1
20,O=C(Nc1ccnn1C1CCN(Cc2ccccc2OCCO)CC1)c1cccc(F)c1,-34.8
21,CCC1=C2CC[C@H]3C(=O)N(CC)C(=O)[C@H]3[C@H]2[C@@]2(Cc3ccccc3)C(=NCCOC)OC(=O)N2C1=O,10
22,Cc1cc(N2C(=O)c3ccc(C(=O)Nc4ccccc4O)cc3C2=O)no1,14.1

row,SMILES,"hERG current change (%, negative = inhibition) at 10uM [%]"
1,CN(C)C1=NCCN1CCC1CCCC1,1.87
2,Cc1ccc(CC(=O)Nc2ccc(S(=O)(=O)Nc3ncccn3)cc2)cc1,19.9
3,Nc1ccccc1-c1nnc(-c2ccccc2N)n1N,8.38
4,Cc1ccc(C2C=C(c3ccccc3)Nc3ncnn32)cc1 (stereo not shown),-64.7
5,O=C(NC1CCCc2c1cnn2-c1cc(F)cc(F)c1)c1cc[n+]([O-])cc1 (stereo not shown),-37.1
6,CCN(C(=O)CSc1nc2nc(C)cc(C)n2n1)C1CCS(=O)(=O)C1 (stereo not shown),20.5
7,COC(=O)C(C)Sc1nc2c(c(=O)[nH]c(=O)n2C)n1CCC(C)C (stereo not shown),-24.6
8,COCc1ccc(CN2CCC(n3nccc3NC(=O)CCCc3ccccc3)CC2)o1,21.5
9,COc1cccc(CN(C)Cc2nc3cc(C(F)(F)F)ccc3c(=O)[nH]2)c1,-3.19
10,Cc1ccc(S(=O)(=O)N2CCN(C(=O)CN3C(=O)NC4(CCCCC4)C3=O)CC2)c(C)c1,1.52
11,COc1ccc(C(=O)/C=C/Nc2c(C)n(C)n(-c3ccccc3)c2=O)c(OC)c1,0.857
12,Cc1cc(Cl)ccc1OC(C)C(=O)NN1C(=O)c2ccccc2C1=O (stereo not shown),20.9
13,O=c1c2ccccc2ncn1-c1ccc(Cl)cc1[N+](=O)[O-],-4.65
14,C=CCn1nc([N+](=O)[O-])nc1Sc1cccc2cccnc12,-2.55
15,Cc1ccccc1NC(=S)N(CCN(C)C)C(C)c1cccnc1 (stereo not shown),-50.1
16,O=S(=O)(NCC1CCCO1)c1cccc(S(=O)(=O)N2CCCC2)c1 (stereo not shown),-14
17,COc1cccc(OCCCN2CCCCC2)c1,-16.2
18,COc1ccc(NC(=O)Nc2ccc3nccnc3c2)cc1,2.71
19,COc1cc2c(cc1OC)CN(S(=O)(=O)c1cccc(F)c1)CC2,18.6
20,Cc1cc(OCC(=O)N2CCN(c3ccc(F)cc3)CC2)c2c(C)cc(=O)oc2c1,10.7
21,C[C@H](NS(=O)(=O)c1ccc2c(c1)OCCCO2)C(=O)N1CCN(Cc2ccc(C#N)cc2)CC1,-61.1
22,Cc1cc(C)c2nc(N3CCC(C(=O)NCc4ccccn4)CC3)sc2c1,-25.3

row,SMILES,"hERG current change (%, negative = inhibition) at 10uM [%]"
1,COc1ccc(C(=O)C2CCCN(Cc3cccn3-c3ccc(Cl)cn3)C2)c(OC)c1 (stereo not shown),-76
2,CN(Cc1ccccc1N1CCCC1)C(=O)c1cc2cc(Cl)ccc2o1,-13.4
3,O=C(N/N=C/c1ccc(O)cc1)c1ccc(COc2cc(Cl)ccc2Cl)o1,7.07
4,COc1ccc(CNC(=O)COc2ccc(S(=O)(=O)N3CCCCC3)cc2)cc1,6.5
5,Cc1ccc(CN(CC(=O)NCC2CCCO2)S(=O)(=O)c2ccc(C)cc2)cc1 (stereo not shown),-1.71
6,CC(C)C12CCC(C(=O)O)C(C1)C(=O)O2 (stereo not shown),13.9
7,O=C(CNC(=O)c1cccc(Br)c1)N/N=C/c1cccnc1,-14
8,CC(C)(C)n1nnnc1C(c1ccc(Cl)cc1)N(Cc1cccnc1)Cc1ccco1 (stereo not shown),-14.7
9,COC(=O)c1ccc(C2/C(=C(\O)c3ccc4c(c3)OCCO4)C(=O)C(=O)N2CCCN(C)C)cc1 (stereo not shown),-55.9
10,C=C(C)CN1CCN(S(=O)(=O)c2ccc(C)c(N(C)S(=O)(=O)c3ccc(C)cc3)c2C)CC1,-2.33
11,N#Cc1ccc(N2CCN(C(=O)c3cccs3)CC2)c(F)c1,-55.7
12,CC(C)(C)c1ccc(OCC(O)CN2CCN(C(=O)c3ccccc3)CC2)cc1.O=C(O)C(=O)O (stereo not shown),-50.7
13,CCC1=NN2C(=N)/C(=C\c3cccn3-c3ccc(C)cc3C)C(=O)N=C2S1,-5.33
14,O=C(COc1ccc(Br)cc1)Nc1ccc(CN2CCOCC2)cc1,-40.6
15,CSc1cccc(NC(=O)OC2CCCCCCCCCCC2)c1,7.83
16,C/C(=N\NC(=O)c1nnn(-c2nonc2N)c1CN1CCCCCC1)c1ccc(Br)cc1,24.6
17,NNC(=O)CN1C(CN2CCOCC2)=Nc2ccc(Br)cc2C1c1ccccc1 (stereo not shown),-48.9
18,Cc1ccc(C(=O)CC2(O)C(=O)N(CN3CCOCC3)c3ccccc32)cc1 (stereo not shown),-2.38
19,Cc1cccc(OCCCN2CCCCCC2)c1,-28.2
